In PubChem BioAssay (NCI):
The panel holds about 79,000 compounds, 15% with a hit somewhere; the sample as a whole holds those more often. Unmarked numbers belong to inactive results. The source made the active and inactive calls. Cut-off read from the data, not from the text of the source: active = growth inhibition above about 70%; inactive = the rest.

Legend:
[1] = NCI Yeast Anticancer Drug Screen. Data for the rad50 strain (AID 155);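 note: 0% = growth of vehicle-only cultures of the same strain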; settings: S. cerevisiae rad50 strain growth inhibition; at 50.0 µM; stronger effect = higher value
Method in brief: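 A DNA repair-deficient yeast mutant serves as the test organism; compound-induced growth inhibition is calculated against vehicle-treated cells.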

[2] = NCI Yeast Anticancer Drug Screen. Data for the mec2-1 strain (AID 157); settings: S. cerevisiae mec2-1 strain, at 50.0 µM, stronger effect = higher value
Method in brief: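 Vehicle-treated cultures served as reference for growth inhibition of compound-exposed mec2-1 yeast.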

[3] = NCI Yeast Anticancer Drug Screen. Data for the sgs1 mgt1 strain (AID 161);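 note: 0% = growth of cultures given vehicle only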; settings: S. cerevisiae sgs1 mgt1 strain, at 50.0 µM, stronger effect = higher value
Method in brief: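 Read-out: growth inhibition vs vehicle controls. Cells: mutant yeast strain deficient in DNA damage repair.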

[4] = NCI Yeast Anticancer Drug Screen. Data for the cln2 rad14 strain (AID 165);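 note: 0% = growth equal to vehicle treated cultures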; settings: S. cerevisiae cln2 rad14 strain, at 50.0 µM, stronger effect = higher value
Method in brief: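 Each compound was tested on cln2 rad14 yeast. Inhibition of growth was calculated against vehicle-exposed controls.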

[5] = NCI Yeast Anticancer Drug Screen. Data for the bub3 strain (AID 167); settings: S. cerevisiae bub3 mutant strain, at 50.0 µM, stronger effect = higher value
Method in brief: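 Inhibition values come from growth of compound-treated mutant yeast normalised to vehicle-treated controls.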

[6] = NCI Yeast Anticancer Drug Screen. Data for the mlh1 rad18 strain (AID 175); settings: S. cerevisiae mlh1 rad18 strain growth inhibition; at 50.0 µM; stronger effect = higher value
Method in brief: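 Vehicle-treated cultures served as the reference for growth inhibition in a yeast strain carrying DNA damage repair alterations exposed to each compound.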

SMILES | growth inhibition [1] | growth inhibition [2] | growth inhibition [3] | growth inhibition [4] | growth inhibition [5] | growth inhibition [6]
CC(C)(C)CC1(C)NC(=O)NC1=O (stereo not drawn) | -7.3% | 8.25% | 13.1% | -58.2% | 7.25% | 8.45%
COc1c(CNC(=O)CCl)cc2[nH]c(C)cc2c1CNC(=O)CCl | 4.9% | 4.95% | 17.3% | 2.2% | 9.7% | -25.9%
CC(=O)OCC1OC(n2cnc3c(=S)nc(N)[nH]c32)C(OC(C)=O)C1OC(C)=O (stereo not drawn) | 73% (active) | 42% | 48.5% | -12.4% | 11.1% | 24.6%
O=C(O)CSCC(=O)Nc1cc(C(F)(F)F)ccc1Cl | -28.1% | -36.6% | -25.8% | -22.9% | -11.3% | -11.2%
CNc1ccccc1C(N)=O | -21.5% | -28.6% | -10.3% | 11.7% | -7.85% | -6.5%
CCCCCCCCCCCCSC1=C(Cl)C(=O)C(OC)=C(OC)C1=O | 23.3% | -18.1% | 1.5% | 4.75% | -7.2% | 38%
COc1cc2c(c(OC)c1OC)-c1ccc(SC)c(=O)cc1[C@@H](NC1OC(CO)C(O)C(O)C1O)CC2 (stereo partly drawn) | -10.6% | -1.85% | 5.25% | 6.2% | 5.05% | 3.45%
CCOC(=O)C(COS(C)(=O)=O)(COS(C)(=O)=O)C(=O)OCC | -24.4% | -22.9% | -21.4% | -2.05% | -2.35% | -6.1%
CSc1cnc2ccccc2n1 | 5.55% | -5.95% | -10.6% | 13.1% | -0.85% | -3.9%
CCOC(=O)Nc1nccs1 | -13.7% | 7.9% | -5.3% | -37% | -2.6% | -4.6%
NS(=O)(=O)c1cc(=O)[nH]c(=O)[nH]1 | -12.2% | -10.8% | -0.5% | -4% | -1.95% | 3.4%
CCCCCCCCCCC(=O)CCCCCCCCCC | 7.15% | -12.2% | 8.1% | 16.8% | 7.6% | 7.05%
COc1ccc(Br)c(C=O)c1 | -10.1% | -8.9% | -5.65% | 1.95% | -7.45% | -2.25%
NC(CO)(CO)c1ccccc1 | 34.4% | 13.1% | 10.5% | 20% | 17.5% | 29.9%
Cc1cc(=O)n(Nc2ccccc2)c(O)c1C#N | 3.45% | -19% | 0.3% | 2.65% | 5.6% | 3.15%
C=C1CC2(OC1=O)C(=O)N(C)c1ccc(I)cc12 (stereo not drawn) | 91.3% (active) | 93.2% (active) | 92.1% (active) | 90.5% (active) | 91.5% (active) | 91.2% (active)
O=C1C=Cc2ccccc2/C1=C/c1[nH]c(=O)[nH]c1O | -21.1% | -1.35% | -9.7% | 3.2% | -3% | -5.3%
CCCCCC(=O)OCCC1CCCCC1 | 25.6% | 9.3% | 18.7% | -6.7% | 11.6% | 31.2%
COc1cccc(N=CNc2cccc(OC)c2)c1 | -36.2% | -34.7% | -17.4% | 8.55% | -11.8% | -27.9%
O=C1NC(=O)/C(=C\c2ccncc2)N1 | 28.9% | -7.8% | -0.3% | 9.3% | -19.8% | -56.5%
Cc1ccc(NC(=O)c2ccccc2Cl)cc1 | 12.4% | -4.35% | -13.3% | -42% | -6.3% | 6.05%
O=C(c1ccc(Cl)cc1)N1CCCCC1 | 1.05% | 2.85% | -17.6% | -0.65% | -7.15% | -5.8%

SMILES | growth inhibition [1] | growth inhibition [2] | growth inhibition [3] | growth inhibition [4] | growth inhibition [5] | growth inhibition [6]
CC(CCC#N)(CCC#N)C(=O)c1ccccc1 | 28.6% | 25.7% | 25.1% | -38.3% | -4.75% | 7.65%
CC(=O)NNC(=S)/N=C\C(C(=O)c1ccccc1)=C(/O)c1ccccc1 | -41.4% | -28.8% | -14.4% | 2% | -15.4% | -19.2%
C=C(C)COc1ccc(C(C)(C)C)cc1 | 18.1% | 16.7% | 11.1% | 8.1% | 17.6% | 12%
CN(C)c1ccc2c(N(C)C)cc(N(C)C)nc2c1 | -14.8% | -4.3% | -17.1% | 20.4% | 2.95% | -12%
C[C@H](CCC[C@H](C)OS(=O)(=O)c1ccccc1)OS(=O)(=O)c1ccccc1 | 9.3% | -3.9% | 5.85% | 4.55% | -8.15% | -16.6%
CCOC(=O)C1(N)CCCCC1 | 10.3% | 0.45% | 11.1% | -9.85% | 13% | 11.8%
CC(C)(N)CO[C@H]1C[C@H]2CC[C@@]1(C)C2(C)C | 11.8% | -5.7% | 2.4% | -26.4% | 10.2% | -6.15%
CC(=O)OC(C)c1cccc(C#N)c1 (stereo not drawn) | 7.15% | -25.4% | 6.2% | -8.9% | -2.95% | 22%
CCC(=O)Oc1c(C)cc(O)c2ccccc12 | 8.95% | -49.6% | 18.7% | 52.9% | 35.2% | 27.7%
COc1ccc(/C=N/NC(=O)COCC(=O)N/N=C/c2ccc(OC)cc2)cc1 | -34.6% | -47.7% | -15.4% | 2.5% | -33% | -25.6%
CC(C)C(=O)OCCOc1ccc(C(C)(C)C)cc1 | 6.35% | 3.1% | 6.9% | -5.2% | 15% | 13.7%
CCOC(=O)C(=O)CC(=O)c1ccccc1 | 8.65% | 8.05% | -5.75% | -26.4% | 8.55% | 11.7%
O=C(NC1CCCCC1)c1ccc(Cl)cc1 | 4.55% | -6.7% | -20.1% | 12.7% | -17.6% | -1.85%
Oc1cccc(CNC2CCCCC2)c1 | 3.5% | 0.25% | -0.6% | 10.2% | -22.4% | 9.15%
CCOc1ccncc1[N+](=O)[O-] | 5.5% | 13.1% | 3.25% | -7% | 10.1% | 5%
CCOC(=O)c1cc(C)[nH]c(=O)c1C#N | -12.2% | -3.1% | -5.1% | -5.1% | 4.55% | 2.65%
CCN(CC)CCN1CNC(=S)NC1 | 0.1% | -20.6% | 11.2% | -1.8% | -1.2% | -7.15%
Nc1cc2c(cc1Cl)C(=O)c1ccccc1C2=O | 32.4% | 16.6% | 9.75% | -63.6% | 38.4% | 1.35%
O=C(Nc1ccc([N+](=O)[O-])cc1)C(=O)Nc1ccc([N+](=O)[O-])cc1 | -8.7% | -24.2% | 11.6% | -7.55% | 3.1% | 5.3%
Nc1ccc2ccccc2c1-c1c(N)ccc2ccccc12 | 14.8% | 2.45% | -2.05% | 1.1% | 0.75% | -2.65%
C=COC(=O)C(C)(C)C | 8.3% | -13.8% | 14.9% | 21.4% | -0.45% | 31.5%
